Source: PubChem BioAssay
JMJD2E inh: qHTS Assay for Inhibitors of Human Jumonji Domain Containing 2E (JMJD2E); JMJD2E catalytic domain, FDH-coupled NADH fluorescence (FDH is formaldehyde dehydrogenase); Potency, µM (titrated, usually from 57.1 µM), without a hit: at the top dose activity change, negative = inhibition, usual class: inhibitors; hit rate 1.6% among 230,000; AID 2147, 2009; active = well fitted inhibition curve with a large enough effect, not every such curve was filed as active; inconclusive = small, poorly fitted or top-dose-only effect, or another doubt; inactive = no such curve, though single readings can be large or run the other way;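 also: 0% = wells with enzyme and -100% = buffer wells without enzyme; nearly all actives have a fitted effect of over 50% in size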
RECQ1 inh: qHTS Assay for Inhibitors of RecQ-Like Dna Helicase 1 (RECQ1) | RECQ1 DNA unwinding, red fluorescence kinetic read | ATP-dependent DNA helicase Q1 (Homo sapiens), P46063 | hit rate 0.54% among 240,000 | Potency, µM (top dose mostly 57.3 µM), inactives show at the top dose activity, negative = inhibition, most hits filed as inhibitors;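 also: plate controls were vehicle for no effect and no enzyme for full effect; nearly all actives have a fitted effect of over 30% in size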
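50 nM RECQ1T1 preincubated 15 min with compound in Tris pH 8.0 buffer with MgCl2, DTT, Tween-20 and 2.5 ug/ml poly(dI-dC); started with 200 nM TAMRA/BHQ-2 forked duplex and 2 mM ATP. Unwinding read as fluorescence (525/598 nm), two reads 2 h apart.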
L3MBTL1 block: qHTS Assay for the Inhibitors of L3MBTL1; AlphaScreen L3MBTL1–H3K9me1 peptide binding; Potency, µM (highest dose often 57.1 µM), for inactives: at the top dose activity, negative = inhibition, hits mostly inhibitors; hit rate 0.66% among 230,000; also: nearly all actives have a fitted effect of over 60% in size
Target sequence (Q9Y468 whole entry, looked up): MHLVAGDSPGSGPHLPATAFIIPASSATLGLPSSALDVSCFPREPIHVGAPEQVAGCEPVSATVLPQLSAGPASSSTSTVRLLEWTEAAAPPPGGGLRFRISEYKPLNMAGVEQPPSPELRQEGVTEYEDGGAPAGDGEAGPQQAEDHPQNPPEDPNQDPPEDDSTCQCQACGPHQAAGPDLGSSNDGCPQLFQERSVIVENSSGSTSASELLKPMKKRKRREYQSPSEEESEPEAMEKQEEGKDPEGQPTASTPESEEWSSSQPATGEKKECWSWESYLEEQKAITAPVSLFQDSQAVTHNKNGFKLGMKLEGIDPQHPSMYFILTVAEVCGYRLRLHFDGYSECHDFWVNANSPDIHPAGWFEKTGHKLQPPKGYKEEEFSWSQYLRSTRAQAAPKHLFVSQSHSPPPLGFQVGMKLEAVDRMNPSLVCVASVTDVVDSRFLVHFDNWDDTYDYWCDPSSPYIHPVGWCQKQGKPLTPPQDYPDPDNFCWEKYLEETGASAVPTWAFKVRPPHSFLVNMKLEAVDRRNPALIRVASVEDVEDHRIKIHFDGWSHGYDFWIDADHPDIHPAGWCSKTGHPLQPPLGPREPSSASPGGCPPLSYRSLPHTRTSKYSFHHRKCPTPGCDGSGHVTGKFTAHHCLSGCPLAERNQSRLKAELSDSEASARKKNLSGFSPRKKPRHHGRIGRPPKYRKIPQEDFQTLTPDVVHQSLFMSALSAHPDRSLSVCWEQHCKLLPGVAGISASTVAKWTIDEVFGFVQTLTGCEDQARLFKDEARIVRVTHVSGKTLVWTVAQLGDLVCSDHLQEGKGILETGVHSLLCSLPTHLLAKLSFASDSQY
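First, the protein-peptide complex forms for 30 min at room temperature (L3MBTL1 50 nM, biotinylated H3K9me1 peptide 75 nM). Next, compounds are pin-transferred and incubated 30 min. Finally, AlphaScreen beads are added and read after 30 min.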
BLM helicase inh: qHTS Assay for Inhibitors of Bloom's syndrome helicase (BLM) | recombinant BLM DNA unwinding, fluorescence dequenching | Potency, µM (series often up to 56.1 µM), for the others: at the highest dose activity change, negative = inhibition, hits mostly inhibitors | hit rate 0.2% among 350,000 | AID 2528, 2010;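 also: plate controls were vehicle for no effect and no enzyme for full effect; nearly all actives have a fitted effect of over 35% in size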
APEX1 inh: qHTS Assay for Inhibitors of the Human Apurinic/apyrimidinic Endonuclease 1 (APE1); recombinant APE1, TAMRA/BHQ-2 abasic DNA cleavage fluorescence; AID 2517, 2012; Potency, µM (doses to about 65.8 µM), for the others: at the top dose activity change, negative = inhibition, most hits filed as inhibitors; hit rate 0.35% among 350,000; DNA repair nuclease/redox regulator APEX1 (Homo sapiens), P27695;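 also: plate controls were vehicle for no effect and reference inhibitor for full effect; nearly all actives have a fitted effect of over 55% in size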
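Quantitative HTS: incision of a TAMRA/BHQ-2 double-stranded substrate bearing a tetrahydrofuran abasic site by 0.75 nM APE1 raises fluorescence. Substrate 50 nM final, added after 15 min compound preincubation at room temperature; progress as third-minus-first kinetic read difference.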
Numbers without * were called inactive; i = inactive; ? = inconclusive; . = no result shown; ! = not active in a repeat; [ ] = another dose, or the depositor's remark. The full list was thinned out, with hits kept by preference. Unless noted, calls follow the shape of the dose curve; as a rule, active = well fitted curve in the direction sought with a large enough effect; inconclusive = small, poorly fitted or top-dose-only effect, or another doubt; inactive = no such curve, though single readings can be large; an effect the other way counts as inactive or inconclusive. Unless noted, % is scaled to controls: 0 for no effect and ±100 for the full control effect; potency is read from the fitted curve at half-maximal effect.

SMILES	JMJD2E inh	RECQ1 inh	L3MBTL1 block	BLM helicase inh	APEX1 inh
Cc1c(C(=O)O)c(O)cc2c1C(=O)c1c(O)c([C@@H]3O[C@H](CO)[C@@H](O)[C@H](O)[C@H]3O)c(O)c(O)c1C2=O	.	.	10µM*	.	14.1µM*!
O=C(Nc1cccc(Cl)c1)OCC#CCCl	.	28.2µM*	.	28.2µM*	1.58µM*
CCOc1cc(CNc2ccc(N3CCCCC3)cc2)cc(Br)c1OCC(=O)NC(C)(C)C	3.16µM*	-10.5%	28.2µM*	-9.4%	-0.9%
CCCc1nc2ccc(NC(=O)c3ccco3)cc2c(=O)n1Cc1ccccc1Cl	7.5%	-13.8%	-1.8%	-3.2%	3.6%
COc1cc(C(=O)O)nc(OC)n1	-39.9%	i	.	-4.7%	-1.0%
CCOc1ccccc1-c1c2cc(O)c(=O)cc-2oc2cc(O)c(O)cc12	-9.2%	-4.8%	1.26µM*	10µM*	-2.4%
O=C1Nc2ccccc2C1=Nc1ccc(F)cc1	.	.	.	-3.4%	29.2%
Cc1ccc(NC(=O)CCC(=O)N/N=C/c2cc([N+](=O)[O-])ccc2O)cc1	?	-4.5%	1.7%	-7.5%	0.6%
CCCCC[n+]1ccn(C2=C([O-])c3ccccc3C(=O)/C2=N\S(=O)(=O)c2ccc(Cl)cc2)c1	4.8%	-1.1%	-13.1%	0.6%	-2.9%
C/C(=N\NC(=O)c1cccc(N/N=C(\C)c2cc(O)ccc2O)c1)c1cc(O)ccc1O	25.1µM*	27.3%	28.2µM*	-15.4%	-5.7%
O=C1/C(=C\c2ccco2)SC(=S)N1c1ccc(O)cc1	?	-19.6%	?	33.7%	4.3%
Cc1ccc(CNC(=O)C2CCN(S(=O)(=O)c3cccs3)CC2)cc1	.	.	.	0.5%	-11.6%
CN(C)/C=C1/Sc2ccccc2C1=O	?	i	-2.4%	-0.1%	-2.8%
Cc1sc2ccc3sccc3c2[n+]1C	14.1µM*	-3.9%	-6.7%	-7.7%	1.3%
CCN(CC)S(=O)(=O)c1ccc(C)c(NC(=O)CSc2ncc(C(F)(F)F)cc2Cl)c1	24.2%	-6.5%	2.8%	-8.3%	-0.3%
O=C1NN(c2ccc(Cl)cc2)C(=O)/C1=C\c1ccc(-c2cccc(C(=O)O)c2)o1	-29.9%	?	.	-25.6%	7.94µM*
CCOC(=O)C1=C(O)c2ccccc2C(=O)/C1=C\c1ccc(CC)cc1	?	-4.2%	?	-13.9%	-4.1%
O=c1c(O)c(-c2cc(O)c(O)c(O)c2)oc2cc(O)ccc12	.	4.47µM*	.	-27.2%	0.282µM*
CC1=CC(C)(C)Nc2ccc(C)cc21	14.1µM*	-5.9%	-3.0%	1.2%	-2.1%
Cc1cccc(C2CN(C)CCc3c2cc(O)c(O)c3Cl)c1 (centres undefined)	12.6µM*	-0.4%	-9.8%	.	-10.2%
Oc1cc2c(c(Cl)c1O)CCNC[C@H]2c1ccccc1	12.6µM*	?	.	-6.7%	9.8%
CC1=CC2=NC(=O)/C(=C\c3cc(C)n(-c4cccc(Cl)c4)c3C)C(=N)N2O1	28.2µM*	-6.7%	-4.8%	0.7%	-2.7%
CCOC(=O)CCC(NC(=O)c1ccccc1C(=O)NC(CCC(=O)OCC)C(=O)OCC)C(=O)OCC (centres undefined)	-8.7%	-2.8%	22.1%	-3.3%	-6.1%
NC(=O)c1ccc(N=C2C(=O)Nc3ccc([N+](=O)[O-])cc32)cc1	-3.7%	i	?	31.6µM*	-2.7%
Oc1cc2c(c(Cl)c1O)CCNCC2c1ccccc1 (centres undefined)	12.6µM*	-17.2%	.	.	0.1%
SMILES	JMJD2E inh	RECQ1 inh	L3MBTL1 block	BLM helicase inh	APEX1 inh
Cc1ccc(S(=O)(=O)N/N=C/c2ccc(O)c(O)c2)cc1[N+](=O)[O-]	28.2µM*	-3.0%	-9.0%	-0.9%	-3.5%
Cc1[nH]c2ccccc2c1/C=N/Nc1ccccn1	25.1µM*	-11.8%	?	-10.6%	-0.9%
COc1ccccc1CNC(=O)c1c(O)c2cc(OC)c(OC)cc2[nH]c1=O	3.55µM*	-6.1%	-0.3%	-1.9%	5.2%
O=C(NN1C(=O)/C(=C/C=C/c2ccccc2)SC1=S)c1ccncc1	-23.2%	-7.1%	.	-12.2%	6.0%
C[C@@H]1O[C@@H](Oc2c(-c3cc(O)c(O)c(O)c3)oc3cc(O)cc(O)c3c2=O)[C@H](O)[C@H](O)[C@H]1O	2.24µM*	28.2µM*!	?	-1.7%	?
O=C(CN1C(=O)S/C(=C\c2cccc(Cl)c2)C1=O)NC1C=CS(=O)(=O)C1 (centres undefined)	.	.	.	1.2%	2.5%
COC(=O)c1cc(C)nc2c1C(=O)C(=O)C=C2N1CCOCC1	.	.	.	8.91µM*	-8.4%
CC(/C=C/C=C(C)/C=C/C(=O)O)=C\C=C\C=C(C)\C=C\C=C(C)\C=C\C(=O)O	.	11.2µM*	.	.	2.51µM*
COc1cc(/C=N/NC(=O)COc2c(C)cc([N+](=O)[O-])cc2C)ccc1OC(=O)c1ccccc1Br	0.4%	-8.3%	-16.7%	-2.9%	0.2%
O=C(CN1C(=O)/C(=C/c2ccc(F)cc2)SC1=S)N1CCN(CCc2ccccn2)CC1	.	.	.	0.4%	72.6%
CC(=O)c1ccc(OCc2cc([N+](=O)[O-])cc3c2OCOC3)cc1	5.8%	i	-2.5%[11.4 µM]	-5.6%	9.0%
Cc1c(C(=O)N/N=C/c2ccc(-c3ccccc3[N+](=O)[O-])o2)sc(N)c1C#N	1.9%	-9.5%	-1.9%	7.94µM*	1.3%
Cc1ccccc1NC(=O)CSc1n[nH]c(-c2ccco2)n1	-6.1%	-2.5%	0.7%	-5.4%	4.5%
